From PubChem BioAssay (Tox21)
Several values for one entry are separate records, joined by “and”; a condition that tells them apart may be missing. Identical values can stand only once. Inconclusive results are not listed. Activity calls are given as the source filed them. Calls follow the shape of the full dose curve.

Key:
[1] = target: Acetylcholinesterase (Homo sapiens) (UniProt P22303); assay: Acetylcholinesterase (AChE) small molecule antagonists: colormetric cell-based qHTS assay (AID 1347395); also: nearly all actives have a fitted effect of over 30% in size; also: potency is read from the fitted curve at half-maximal effect
In short: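 Colorimetric read-out: DTNB detects thiocholine released when cellular AChE in SH-SY5Y cells hydrolyses acetylthiocholine. Cells attached overnight, received compound for 30 min at 37 C, then substrate mix for 90 min at 37 C.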

[2] = target: Acetylcholinesterase (Homo sapiens) (UniProt P22303); assay: Acetylcholinesterase (AChE) small molecule antagonists: enzyme-based qHTS assay (AID 1347397); details: Potency: AChE enzyme activity inhibition; outcome: AChE enzyme activity inhibition; also: nearly all actives have a fitted effect of over 55% in size; also: potency is read from the fitted curve at half-maximal effect
In short: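 Tox21 library chemicals are tested in qHTS format against recombinant human AChE. The enzyme, dispensed at 50 mU/mL, sits with compound for 30 min at room temperature. A DTNB–acetylthiocholine cocktail follows, and colour is read after 10 min.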

[3] = target: Acetylcholinesterase (Homo sapiens) (UniProt P22303); assay: Acetylcholinesterase (AChE) small molecule antagonists: fluorescence cell-based qHTS assay (AID 1347398); details: Potency: AChE activity; outcome: AChE activity; also: nearly all actives have a fitted effect of over 50% in size; also: potency is read from the fitted curve at half-maximal effect
In short: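 Cellular AChE inhibition: SH-SY5Y cells treated with test chemical for 30 min at 37 C, then acetylthiocholine hydrolysis followed over 40 min at room temperature via thiocholine-reactive Thiolite Green fluorescence (490/520 nm).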

[4] = target: Acetylcholinesterase (Homo sapiens) (UniProt P22303); assay: Acetylcholinesterase (AChE) small molecule antagonists: enzyme-based qHTS assay with human liver microsomes (AID 1347399); details: Potency: qHTS inhibition; outcome: qHTS inhibition; also: nearly all actives have a fitted effect of over 60% in size
In short: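 Recombinant human AChE (50 mU/mL in the enzyme mix) and human liver microsomes (0.25 mg/mL final) were preincubated with compound and NADPH (0.25 mg/mL final) for 30 min at 37 C. Acetylthiocholine/DTNB was then added; thiocholine was read colorimetrically after 10 min at room temperature.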
% is scaled to controls: 0 for no effect and ±100 for the full control effect.

Chain of Acetylcholinesterase (Homo sapiens) (P22303 whole entry, looked up): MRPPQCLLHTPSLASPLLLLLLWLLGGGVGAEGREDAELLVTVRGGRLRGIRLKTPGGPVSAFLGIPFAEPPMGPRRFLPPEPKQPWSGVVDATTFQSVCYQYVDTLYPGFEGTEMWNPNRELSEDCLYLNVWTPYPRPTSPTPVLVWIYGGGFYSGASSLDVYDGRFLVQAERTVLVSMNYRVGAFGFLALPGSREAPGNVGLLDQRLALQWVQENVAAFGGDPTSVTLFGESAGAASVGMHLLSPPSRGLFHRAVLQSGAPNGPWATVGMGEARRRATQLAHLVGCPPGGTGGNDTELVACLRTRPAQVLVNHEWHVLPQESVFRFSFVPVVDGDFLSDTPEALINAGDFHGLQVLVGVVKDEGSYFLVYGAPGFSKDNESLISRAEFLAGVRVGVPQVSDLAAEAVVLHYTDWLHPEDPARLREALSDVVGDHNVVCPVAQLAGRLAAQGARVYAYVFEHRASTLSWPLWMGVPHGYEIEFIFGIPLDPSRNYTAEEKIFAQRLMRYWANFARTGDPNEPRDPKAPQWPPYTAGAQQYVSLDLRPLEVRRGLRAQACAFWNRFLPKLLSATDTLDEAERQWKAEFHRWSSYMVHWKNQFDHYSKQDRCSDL

CCC(=O)OC
inactive: Potency [1] | Potency [2] | Potency [3] | Potency [4]

O=C(OCCOCCOC(=O)c1ccccc1)c1ccccc1
inactive: Potency [1] | Potency [2] | Potency [3] | Potency [4]

CC(=O)CC(C)(C)O
inactive: Potency [1] | Potency [2] | Potency [3] | Potency [4]

CN1C(C(=O)Nc2ccccn2)=C(O)c2sccc2S1(=O)=O
inactive: Potency [1] | Potency [2] | Potency [3] | Potency [4]

COC(C)(OC)OC
inactive: Potency [1] | Potency [2] | Potency [3] | Potency [4]

Cc1ccc2c(ccc3ccccc32)c1
inactive: Potency [1] | Potency [2] | Potency [3] | Potency [4]

c1ccc2scnc2c1
inactive: Potency [1] | Potency [2] | Potency [3] | Potency [4]

CC(=O)N[C@H]1[C@H]([C@H](O)[C@H](O)CO)OC(C(=O)O)=C[C@@H]1N=C(N)N
inactive: Potency [1] | Potency [2] | Potency [3] | Potency [4]

NCc1ccccc1Sc1ccccc1CO
inactive: Potency [1] | Potency [2] | Potency [3] | Potency [4]

O=C(O)CCSSCCC(=O)O
inactive: Potency [1] | Potency [2] | Potency [3] | Potency [4]

Cc1ccc(C(C)(C)O)cc1
inactive: Potency [1] | Potency [2] | Potency [3] | Potency [4]

Nc1c(Cl)cc(Cl)cc1Cl
inactive: Potency [1] | Potency [2] | Potency [3] | Potency [4]

CCCCOc1cc(C(=O)NCCN(CC)CC)c2ccccc2n1
inactive: Potency [1] | Potency [2] | Potency [3] | Potency [4]

C=C(C)C(=O)OCCOC(=O)C(=C)C
inactive: Potency [1] | Potency [2] | Potency [3] | Potency [4]

Clc1ccc2cc3ccccc3cc2c1
inactive: Potency [1] | Potency [2] | Potency [3] | Potency [4]

O=[N+]([O-])c1ccc(/C=C/c2ccc([N+](=O)[O-])cc2S(=O)(=O)O)c(S(=O)(=O)O)c1
inactive: Potency [1] | Potency [2] | Potency [3] | Potency [4]

CCCc1c2oc(C(=O)O)cc(=O)c2cc2c(=O)cc(C(=O)O)n(CC)c12
inactive: Potency [1] | Potency [2] | Potency [3] | Potency [4]

c1ccc2sc(SN3CCOCC3)nc2c1
inactive: Potency [1] | Potency [2] | Potency [3] | Potency [4]

OCCN(CCO)c1ccccc1
inactive: Potency [1] | Potency [2] | Potency [3] | Potency [4]

Fc1ccccc1[C@@H](F)COC1CCC(Nc2ncnc3[nH]ncc23)CC1 (stereo not given in full)
inactive: Potency [1] | Potency [2] | Potency [3] | Potency [4]

CCCCCCCCCCCCOCCOCCOCCOCCOCCOCCOCCOCCOCCO
inactive: Potency [1] | Potency [2] | Potency [3] | Potency [4]

O=NN(CCCl)C(=O)NCCCl
inactive: Potency [1] | Potency [2] | Potency [3] | Potency [4]

CC(C)(c1ccc(O)cc1)c1ccc(O)cc1
inactive: Potency [1] | Potency [2] | Potency [3] | Potency [4]

CCCCCCc1ccc(-c2ccc(C#N)cc2)cc1
inactive: Potency [1] | Potency [2] | Potency [3] | Potency [4]

NC[C@H]1O[C@H](O[C@H]2[C@H](O)[C@@H](O[C@H]3O[C@H](CO)[C@@H](O)[C@H](N)[C@H]3O)[C@H](N)C[C@@H]2N)[C@H](N)[C@@H](O)[C@@H]1O
inactive: activity, negative = inhibition [1] 1.64% [at 23.6 µM] | activity change, negative = inhibition [2] 0.27% [at 23.6 µM] | activity change, negative = inhibition [3] 4.18% [at 23.8 µM] | activity change, negative = inhibition [4] 3.75% [at 23.6 µM]

CC(COCC(C)OC(=O)c1ccccc1)OC(=O)c1ccccc1 (stereo not given)
inactive: Potency [1] | Potency [2] | Potency [3] | Potency [4]

OC[C@]1(O)OC[C@@H](O)[C@H](O)[C@@H]1O
inactive: Potency [1] | Potency [2] | Potency [3] | Potency [4]

CC(C)Oc1ccccc1O
inactive: Potency [1] | Potency [2] | Potency [3] | Potency [4]

Nc1c[n+](N2CCOCC2)no1
inactive: Potency [1] | Potency [2] | Potency [3] | Potency [4]

Nc1ccc(Oc2cccc(Oc3ccc(N)cc3)c2)cc1
inactive: Potency [1] | Potency [2] | Potency [3] | Potency [4]

COc1cccc(O)c1
inactive: Potency [1] | Potency [2] | Potency [3] | Potency [4]

COC(=O)NN
inactive: Potency [1] | Potency [2] | Potency [3] | Potency [4]

Nc1cc([N+](=O)[O-])ccc1O
inactive: Potency [1] | Potency [2] | Potency [3] | Potency [4]

CNC(=O)NC
inactive: Potency [1] | Potency [2] | Potency [3] | Potency [4]

CC(C(=O)O)c1ccc(/C=C2\CCCCC2=O)cc1 (stereo not given)
inactive: Potency [1] | Potency [2] | Potency [3] | Potency [4]

COc1cc(C(=O)NCCCCCC(=O)O)cc(OC)c1OC
inactive: Potency [1] | Potency [2] | Potency [3] | Potency [4]

CC(C)CCCCCCCOC(=O)c1ccc(C(=O)OCCCCCCCC(C)C)c(C(=O)OCCCCCCCC(C)C)c1
inactive: Potency [1] | Potency [2] | Potency [3] | Potency [4]

N=C(N)c1ccc(OCCCCCOc2ccc(C(=N)N)cc2)cc1
active: Potency [1] 35.4 µM and 30.3 µM and 17.4 µM | Potency [2] 53.9 µM | Potency [3] 22.4 µM and 27 µM
inactive: Potency [4]

CC[N+](CC)(CC(=O)Nc1c(C)cccc1C)Cc1ccccc1
inactive: Potency [1] | Potency [2] | Potency [3] | Potency [4]

CCCCCCCCCCCCSC#N
inactive: Potency [1] | Potency [2] | Potency [3] | Potency [4]

CCN(Cc1cccc(S(=O)(=O)O)c1)c1ccc(C(=C2C=CC(=[N+](CC)Cc3cccc(S(=O)(=O)O)c3)C=C2)c2ccccc2S(=O)(=O)[O-])cc1
inactive: Potency [1] | Potency [2] | Potency [3] | Potency [4]

NC(=O)C(=O)N/N=C/c1ccc([N+](=O)[O-])o1
inactive: Potency [1] | Potency [2] | Potency [3] | Potency [4]

CO[C@H]1O[C@H](CO)[C@@H](O)[C@H](O)[C@H]1O
inactive: Potency [1] | Potency [2] | Potency [3] | Potency [4]

OCCN1C[C@H](O)[C@@H](O)[C@H](O)[C@H]1CO
inactive: Potency [1] | Potency [2] | Potency [3] | Potency [4]

COc1ccc(C(C)=O)cc1
inactive: Potency [1] | Potency [2] | Potency [3] | Potency [4]

CC(=O)CCC=C(C)C
inactive: Potency [1] | Potency [2] | Potency [3] | Potency [4]

CC(C)CC(=O)CC(C)CC(C)C (stereo not given)
inactive: Potency [1] | Potency [2] | Potency [3] | Potency [4]

Cc1cccc(C(C)(C)C)c1O
inactive: Potency [1] | Potency [2] | Potency [3] | Potency [4]

CC(N)=O
inactive: Potency [1] | Potency [2] | Potency [3] | Potency [4]

CCCCC(CC)COC(=O)C(C#N)=C(c1ccccc1)c1ccccc1 (stereo not given)
inactive: Potency [1] | Potency [2] | Potency [3] | Potency [4]

CCCC1O[C@@H]2C[C@H]3[C@@H]4CCC5=CC(=O)C=C[C@]5(C)[C@H]4[C@@H](O)C[C@]3(C)[C@]2(C(=O)CO)O1 (stereo not given in full)
inactive: Potency [1] | Potency [2] | Potency [3] | Potency [4]

C=CCCCCCCCCC(=O)OCC
inactive: Potency [1] | Potency [2] | Potency [3] | Potency [4]

CCCCCCCCCCCC
inactive: Potency [1] | Potency [2] | Potency [3] | Potency [4]

CCCC(=O)CC
inactive: Potency [1] | Potency [2] | Potency [3] | Potency [4]

COCCOC[C@H](CC1(C(=O)NC2CCC(C(=O)O)CC2)CCCC1)C(=O)Oc1ccc2c(c1)CCC2 (stereo not given in full)
inactive: Potency [1] | Potency [2] | Potency [3] | Potency [4]

CCCCCCCCNC
inactive: Potency [1] | Potency [2] | Potency [3] | Potency [4]

CCOc1ccc(NC(N)=O)cc1
inactive: Potency [1] | Potency [2] | Potency [3] | Potency [4]

c1ccc2c(c1)Cc1ccccc1-2
inactive: Potency [1] | Potency [2] | Potency [3] | Potency [4]

C=C1c2cccc(O)c2C(O)=C2C(=O)[C@]3(O)C(O)=C(C(N)=O)C(=O)[C@@H](N(C)C)[C@@H]3[C@@H](O)[C@H]12
inactive: Potency [1] | Potency [2] | Potency [3] | Potency [4]

CCc1occc(=O)c1O
inactive: Potency [1] | Potency [2] | Potency [3] | Potency [4]
